# Test results: PMC8384837, “Expanding the binding specificity for RNA recognition by a PUF domain”
# How the values were obtained:
# Assay in all cases: yeast three-hybrid, YBZ-1, SC-Leu-His + 0.5 mM 3-AT, 4 days
# Conditions in all cases: tags: N-Gal4 AD-HA kept; label: inside an RPR1-promoter hybrid RNA with tandem MS2 sites; ssRNA
# [1] = target: PUM1 PUF domain R3-APL (Homo sapiens, UniProt Q14671 828-1176, C935A;R936P;Q939L)
# How it was run: (§1)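 Repeat regions from input (SC-Leu) and selection (SC-Leu-His + 0.5 mM 3-AT) plates were PCR-amplified and Illumina-sequenced after four days of growth. The cells were strain YBZ-1 with a LexA–MS2 coat fusion and a HIS3 reporter, co-expressing Pumilio-1 PUF domain libraries and matching RNA elements from a centromeric plasmid. The interaction score is the log change in variant frequency from input to selection, taken in log2 with a pseudocount of 1 for absent variants.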
# [2] = target: PUM1 PUF domain R4-SRL (Homo sapiens, UniProt Q14671 828-1176, N971S;H972R;Q975L)
# How it was run: as §1
# [3] = target: PUM1 PUF domain R4-YRL (Homo sapiens, UniProt Q14671 828-1176, N971Y;H972R;Q975L)
# How it was run: as §1
# [4] = target: PUM1 PUF domain R5-QRK (Homo sapiens, UniProt Q14671 828-1176, C1007Q;Q1011K)
# How it was run: as §1
# [5] = target: PUM1 PUF domain R8-RHG (Homo sapiens, UniProt Q14671 828-1176, N1122R;Y1123H;Q1126G)
# How it was run: as §1
# [6] = target: T1, PUM1 PUF domain R6-RFC (Homo sapiens, UniProt Q14671 828-1176, N1043R;Y1044F;Q1047C)
# T1 sequence: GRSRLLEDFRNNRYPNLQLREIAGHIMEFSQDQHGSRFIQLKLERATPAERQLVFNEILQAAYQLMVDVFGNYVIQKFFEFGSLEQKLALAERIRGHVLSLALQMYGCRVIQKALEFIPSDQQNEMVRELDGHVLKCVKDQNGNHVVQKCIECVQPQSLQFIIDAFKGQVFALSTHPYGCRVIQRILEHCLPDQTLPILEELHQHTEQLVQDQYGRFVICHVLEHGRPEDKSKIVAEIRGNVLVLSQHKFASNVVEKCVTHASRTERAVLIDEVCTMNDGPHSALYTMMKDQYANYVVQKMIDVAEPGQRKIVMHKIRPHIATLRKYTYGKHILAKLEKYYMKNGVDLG
# How it was run: as §1
# [7] = target: PUM1 PUF domain R5-RHQ (Homo sapiens, UniProt Q14671 828-1176, C1007R;R1008H)
# How it was run: as §1
# [8] = target: PUM1 PUF domain R5-KST (Homo sapiens, UniProt Q14671 828-1176, C1007K;R1008S;Q1011T)
# How it was run: as §1
# [9] = target: PUM1 PUF domain R5-RPD (Homo sapiens, UniProt Q14671 828-1176, C1007R;R1008P;Q1011D)
# How it was run: as §1
# [10] = target: PUM1 PUF domain R5-RNW (Homo sapiens, UniProt Q14671 828-1176, C1007R;R1008N;Q1011W)
# How it was run: as §1
sequence,measurement,setting,value
GGCUAGAACUAGUGGAUCCCCCGGCGCCCGGCGGCUCGAGCCCGGGUAAGUGUAAAUAGUCUGCAUGCCGCCGGGCGCCAUGCCUGCAGGUCGACUCUAGAAAACAUG,binding signal,[1],3.04 log2 enrichment (interaction score)
same,binding signal,[2],3.87 log2 enrichment (interaction score)
same,binding signal,[3],3.01 log2 enrichment (interaction score)
same,binding signal,[4],2.97 log2 enrichment (interaction score)
same,binding signal,[5],4.31 log2 enrichment (interaction score)
same,binding signal,[6],4.13 log2 enrichment (interaction score)
GGCUAGAACUAGUGGAUCCCCCGGCGCCCGGCGGCUCGAGCCCGGGUAAGUGUGAAUAGUCUGCAUGCCGCCGGGCGCCAUGCCUGCAGGUCGACUCUAGAAAACAUG,binding signal,[7],4.24 log2 enrichment (interaction score)
GGCUAGAACUAGUGGAUCCCCCGGCGCCCGGCGGCUCGAGCCCGGGUAAGUGUCAAUAGUCUGCAUGCCGCCGGGCGCCAUGCCUGCAGGUCGACUCUAGAAAACAUG,binding signal,[8],4.03 log2 enrichment (interaction score)
same,binding signal,[9],3.41 log2 enrichment (interaction score)
same,binding signal,[10],0.29 log2 enrichment (interaction score)
GGCUAGAACUAGUGGAUCCCCCGGCGCCCGGCGGCUCGAGCCCGGGUAAGUGUUAAUAGUCUGCAUGCCGCCGGGCGCCAUGCCUGCAGGUCGACUCUAGAAAACAUG,binding signal,[8],2.74 log2 enrichment (interaction score)
same,binding signal,[9],2.4 log2 enrichment (interaction score)
same,binding signal,[10],2.82 log2 enrichment (interaction score)
GGCUAGAACUAGUGGAUCCCCCGGCGCCCGGCGGCUCGAGCCCGGGUAAGCGUAAAUAGUCUGCAUGCCGCCGGGCGCCAUGCCUGCAGGUCGACUCUAGAAAACAUG,binding signal,[5],4.32 log2 enrichment (interaction score)
GGCUAGAACUAGUGGAUCCCCCGGCGCCCGGCGGCUCGAGCCCGGGUAAGUGAAAAUAGUCUGCAUGCCGCCGGGCGCCAUGCCUGCAGGUCGACUCUAGAAAACAUG,binding signal,[6],1.2 log2 enrichment (interaction score)
